Data on 40 molecules can be found in PubChem BioAssay (NCI).

The structures appear in SMILES notation. Values joined by “and” are separate entries in the source; they are usually repeats but may differ in a detail not shown here. Equal values may be shown once. The panel holds about 83,000 compounds, 20% with a hit somewhere; the sample as a whole holds those more often.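 Assay: single dose, 48 h. Readout: percent growth (0 = no net growth; negative = cell death). Active: <10.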 A number with no mark means an inactive call. Active and inactive are the calls of the source.

The subject of this assay is MDA-MB-468 breast. Put plainly: NCI-60 one-dose screen, 48 h (100 = growth as untreated, 0 = no growth, -100 = all killed). The conditions noted are these: 10 µM unless noted.
For the molecule `Nc1ncc(-c2cnn(C3CCNCC3)c2)cc1-c1nc2ccccc2o1`, the growth was -29.1% (active).

With `Cc1cc2ccccc2c2cc3ccccc3cc12`, the growth was 5.23% (active).

For the molecule `O=C(Nc1ccc(-n2ccc3c(NC(=O)c4ccccc4)ncnc32)cc1)Nc1ccc(Cl)c(Cl)c1`, the growth was -36.7% (active).

As to `C#CCn1cc(C=C2C(=O)NC(=S)NC2=O)c2cc(Cl)ccc21`, the growth was 32.5%.

Regarding `CC(=O)Nc1nc(C)c(C(=O)N/N=C/N2CCCCC2)s1`, the growth was 101%.

As to `COc1ccc(/C=C(/C(=O)N2CCCCC2)c2cc(OC)c(OC)c(OC)c2)cc1`, the growth is 13.3%.

Consider `N#C/C(=C\c1ccc(-c2ccc(Cl)cc2)o1)c1nc(-c2ccco2)cs1`, for which the growth was -26.7% (active).

As for `N#CC1=C(N)Oc2c(sc3c(Br)cccc23)C1c1ccc(Br)cc1` (stereo not given), the growth was 12.1%.

Take `O=C(Nc1ccc(Cl)cc1)C1=NCCCCN1`: the growth was 111%.

`Cc1nn(-c2cc(NC3CCC(O)CC3)c3c(=O)[nH]c(CCC(F)(F)F)cc3c2)c2c1C(=O)CC(C)(C)C2` (stereo not given): the growth is 5.19% (active).

Turning to `COc1cccc(CNc2cccc3cn[nH]c23)c1O`, the growth was 80.6%.

Consider `CN1CCN(Cc2ccc(NC(=O)c3cncc(C#Cc4cnc5ccc(NC6CCOCC6)nn45)c3)cc2C(F)(F)F)CC1`, for which the growth is -88.5% (active).

For the molecule `CCC/C(=N\NC(N)=O)C(OC)OC`, the growth was 103%.

In the case of `NC1=CC(=O)C(=O)c2ccccc21`, the growth was 86.8%.

On to `CCc1ccccc1-n1c(N)c(C#N)c(-c2ccc(N(C)C)cc2)c(C#N)c1=O`, for which the growth is 116%.

Regarding `COc1ccc(NC(=O)CSc2nc3ccccc3c(=O)n2Cc2cc(OC)c(OC)c(OC)c2)cc1`, the growth is 104%.

As to `O=S1(=O)CC(Br)C(Br)C1` (stereo not given), the growth is 37% and 75.6%.

As for `O=S(=O)(NCCCNc1nccc(-c2c(-c3ccc(F)cc3)nc3sccn23)n1)c1ccc(F)cc1`, the growth is 50.5%.

As for `CS(=O)(=O)Nc1cc(-c2ccc3ncc(C#N)c(NCc4ccccc4O)c3c2)cnc1Cl`, the growth is -23.1% (active).

In the case of `COc1cccc2c1C=CC1(O2)Oc2cccc(OC)c2C=C1C` (stereo not given), the growth was 39.5%.

With `COc1cccc(/C(C#N)=C/c2nc3c(N4CCOCC4)nc(Cl)nc3n2C)c1`, the growth was -63% (active).

For `CC(C)(C)CC(C)(C)c1ccc(OCCO)cc1`, the growth was 113%.

With `O=[N+]([O-])c1cc(C(F)(F)F)ccc1Sc1ccc(C(F)(F)F)cc1[N+](=O)[O-]`, the growth was -4.58% (active).

As to `COC(=O)Cc1cc(COC(C)=O)ccc1C`, the growth was 108%.

For `O=C(Nc1ccc(Cl)cc1)N1NC(c2ccc(Cl)cc2)C=C1c1ccccc1` (stereo not given), the growth is 98.3%.

Regarding `Cn1cc(-c2csc(-c3c[nH]c4ccc(F)cc34)n2)c2ccnc(Cl)c21`, the growth is 15%.

For `N#Cc1ccc(NC(=O)c2sc3nc4c(cc3c2N)C(=O)CCC4)cc1`, the growth is 97.6%.

Take `COc1ccc(-c2c(C#N)cnc(N)c2-c2nc3cc(C)c(C)cc3[nH]2)cc1`: the growth is 57.9%.

As for `CC(=O)N(C)c1ccc([N+](=O)[O-])cc1`, the growth was 101%.

As to `S=c1[nH]nc(-c2cc3ccc2CCc2ccc(cc2)CC3)n1-c1ccccc1`, the growth is 109%.

Consider `Cc1ccc2ccccc2c1C[n+]1ccccc1`, for which the growth was 50.5%.

With `CCc1cccc2c3c(sc12)C(c1ccc(F)cc1)C(C#N)=C(/N=C/c1ccc(Cl)cc1)O3` (stereo not given), the growth is 31%.

Turning to `Cn1c(=O)c2c(nc(Nc3cc(=O)[nH]c(=O)[nH]3)n2Cc2ccccc2)n(C)c1=O`, the growth was 84.7%.

Consider `O=C1Nc2ccccc2/C1=N/N=C/c1ccc(OC2OC(CO)C(O)C(O)C2O)cc1` (stereo not given), for which the growth is 112%.

For `CCc1ccccc1NC(=O)/C(C#N)=C/c1ccc(OC)cc1`, the growth is 108%.

With `CCCCN(CCCC)c1ccc(C(=NC(C)CCCN(CC)CC)c2ccc(N(C)C)cc2)cc1` (stereo not given), the growth was -85.8% (active).

Turning to `COc1ccc2c(c1)C(c1c[nH]c3ccccc13)(c1c[nH]c3ccccc13)CCO2`, the growth is 35%.

Consider `O=C(OC1CCCC1)c1ccccc1Cl`, for which the growth is 132%.

In the case of `CCN1CCN(c2cc(-c3cn[nH]c3-c3cc(C)cc(OC)c3)nc(-c3cccnc3)n2)CC1`, the growth was 54.3%.

As to `CCCCC(=O)OC1CCCCC1C` (stereo not given), the growth was 86.6%.
